What all share (conditions): mRNA level, 48 h; actives raise or lower the signal
Read-out in experiment [1]: ABC Transporter (ABCC2), ABCC2 (gene 1244)
In words: LTEA_HepaRG_ABCC2: Life Technologies and Expression Analysis (LTEA) Assay for ABC Transporter (ABCC2) using HepaRG (AID 2283464). Summed up:
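Gene expression of ABCC2 was determined by qRT-PCR in HepaRG cells exposed 48 h to chemicals (highest 100 uM, half-log dilutions). Activity was fitted in both directions relative to 0.5% DMSO vehicle.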

Read-out in experiment [2]: Broad substrate specificity ATP-binding cassette transporter ABCG2 (Homo sapiens) (UniProt Q9UNQ0)
In words: LTEA_HepaRG_ABCG2: Life Technologies and Expression Analysis (LTEA) Assay for ABC Transporter (ABCG2) using HepaRG (AID 2283465). Summed up:
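HepaRG, 48 h exposure, 8-pt half-log series from 100 uM, 0.5% DMSO vehicle, duplicates. Readout: ABCG2 transcript by qRT-PCR (Fluidigm array), housekeeping-normalized; bidirectional curve fit relative to DMSO baseline.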

Read-out in experiment [3]: Peroxisomal acyl-coenzyme A oxidase 1 (ACOX1) gene, ACOX1 (gene 51)
The experiment can be described thus: LTEA_HepaRG_ACOX1: Life Technologies and Expression Analysis (LTEA) Assay for Peroxisomal acyl-coenzyme A oxidase 1 (ACOX1) gene using HepaRG (AID 2283467). Summed up: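 HepaRG, 48 h chemical exposure, 8-pt half-log series from 100 uM top, 0.5% DMSO vehicle, duplicates. Readout: ACOX1 mRNA by Fluidigm qRT-PCR, housekeeping-normalized; bidirectional fit vs DMSO baseline.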

Read-out in experiment [4]: Alkaline Phosphatase, Placental (ALPP) gene, ALPP (gene 250)
The experiment can be described thus: LTEA_HepaRG_ALPP: Life Technologies and Expression Analysis (LTEA) Assay for Alkaline Phosphatase, Placental (ALPP) gene using HepaRG (AID 2283468).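 On AC50: differentiated human HepaRG liver cells in serum-free induction medium; ALPP transcript by TaqMan qRT-PCR normalized to ACTB GAPDH and POLR2A.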 Summed up: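 Expression of ALPP was quantified by qRT-PCR against three housekeeping genes in human HepaRG cultures treated for 48 h with an eight-point concentration series up to 100 uM. Activity in either direction was fitted relative to 0.5% DMSO.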

Read-out in experiment [5]: Bcl-2 (BAD) gene, BAD (gene 572)
The experiment can be described thus: LTEA_HepaRG_BAD: Life Technologies and Expression Analysis (LTEA) Assay for Bcl-2 (BAD) gene using HepaRG (AID 2283469). The essentials: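 HepaRG, 48 h exposure, 8-pt half-log curve from 100 uM in 0.5% DMSO, duplicates. Readout: TaqMan qRT-PCR for BAD mRNA, housekeeping-normalised (ACTB/GAPDH/POLR2A); gain or loss fitted against DMSO baseline.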

Read-out in experiment [6]: adenosine kinase (ADK) gene, ADK (gene 132)
The experiment can be described thus: LTEA_HepaRG_ADK: Life Technologies and Expression Analysis (LTEA) Assay for adenosine kinase (ADK) gene using HepaRG (AID 2283471). Summed up:
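ADK expression quantified by qRT-PCR, normalised to three housekeeping genes, after 48 h exposure of HepaRG cells to eight concentrations (top 100 uM, half-log steps, duplicate, 0.5% DMSO). Up- or down-regulation fitted relative to vehicle.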

Read-out in experiment [7]: Alpha-fetoprotein (AFP) gene, AFP (gene 174)
In words: LTEA_HepaRG_AFP: Life Technologies and Expression Analysis (LTEA) Assay for Alpha-fetoprotein (AFP) gene using HepaRG (AID 2283472).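 On AC50: AFP transcript by TaqMan qRT-PCR normalized to ACTB GAPDH and POLR2A.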 The essentials: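 Chemicals were tested on differentiated HepaRG cells for 48 hours at eight concentrations up to 100 uM, with 0.5% DMSO as vehicle. AFP expression was then quantified by qRT-PCR and analyzed for gain or loss relative to DMSO.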

Read-out in the next experiment: BCL2L11 (gene 10018)
In words: LTEA_HepaRG_BCL2L11: Life Technologies and Expression Analysis (LTEA) Assay for Bcl-2 (BCL2L11) gene using HepaRG (AID 2283473). The essentials: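 Cells were plated, cultured 48 h, switched to serum-free induction medium, then dosed in duplicate for 48 h at eight half-log concentrations up to 100 uM. Lysates underwent RNA isolation and TaqMan qRT-PCR; gain or loss versus DMSO was fitted.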

Read-out in experiment [8]: Apolipoprotein A-V (APOA5) gene, APOA5 (gene 116519)
The experiment can be described thus: LTEA_HepaRG_APOA5: Life Technologies and Expression Analysis (LTEA) Assay for Apolipoprotein A-V (APOA5) gene using HepaRG (AID 2283474). The essentials:
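Human liver HepaRG cells are treated 48 h with test chemicals (100 uM top, half-log dilutions, 0.5% DMSO). APOA5 mRNA induction or loss is measured by qRT-PCR relative to vehicle.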

Read-out in experiment [9]: Apoptosis regulator Bcl-2 (Homo sapiens) (UniProt P10415)
The experiment can be described thus: LTEA_HepaRG_BCL2: Life Technologies and Expression Analysis (LTEA) Assay for Bcl-2 gene using HepaRG (AID 2283475). Summed up:
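Plated human HepaRG cells are exposed to test chemicals for 48 h across eight concentrations from 100 uM downward in half-log steps (0.5% DMSO). BCL2 expression is then measured by qRT-PCR with housekeeping normalisation and fitted bidirectionally against vehicle.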

Read-out in experiment [10]: Bcl-2 (BID) gene, BID (gene 637)
In words: LTEA_HepaRG_BID: Life Technologies and Expression Analysis (LTEA) Assay for Bcl-2 (BID) gene using HepaRG (AID 2283476). Summed up: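 Cells are plated, cultured 48 h, switched to serum-free induction medium, then dosed 48 h (100 uM top, half-log steps, 0.5% DMSO). RNA is isolated and BID expression read by qRT-PCR.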

Read-out in the next experiment: Caspase-3 (Homo sapiens) (UniProt P42574)
In words: LTEA_HepaRG_CASP3: Life Technologies and Expression Analysis (LTEA) Assay for cysteine-aspartic acid protease (CASP3) using HepaRG (AID 2283477). Summed up: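 In HepaRG liver cells dosed for 48 h at up to 100 uM (eight-point, duplicate), CASP3 expression changes are scored by qRT-PCR. Activity is fitted in both directions with 0.5% DMSO as baseline.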

Read-out in experiment [11]: Cytochrome P450 (CYP1A2), CYP1A2 (gene 1544)
The experiment can be described thus: LTEA_HepaRG_CYP1A2: Life Technologies and Expression Analysis (LTEA) Assay for Cytochrome P450 (CYP1A2) using HepaRG (AID 2283479).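 On AC50: TaqMan qRT-PCR transcript level normalized to ACTB GAPDH and POLR2A.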 The essentials: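 Assesses CYP1A2 mRNA in human HepaRG liver cells after 48 h chemical exposure at up to 100 uM. Values come from qRT-PCR with bidirectional curve fitting relative to DMSO.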

Read-out in experiment [12]: cysteine-aspartic acid protease (CASP8), CASP8 (gene 841)
In words: LTEA_HepaRG_CASP8: Life Technologies and Expression Analysis (LTEA) Assay for cysteine-aspartic acid protease (CASP8) using HepaRG (AID 2283480). Summed up:
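qRT-PCR readout of CASP8 mRNA, normalized to three housekeeping genes, after 48 h chemical exposure of HepaRG cells; 8-point half-log series, top 100 uM, 0.5% DMSO vehicle. Bidirectional curve fitting against DMSO baseline.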

Read-out in experiment [13]: Cytochrome P450 (CYP2B6), CYP2B6 (gene 1555)
The experiment can be described thus: LTEA_HepaRG_CYP2B6: Life Technologies and Expression Analysis (LTEA) Assay for Cytochrome P450 (CYP2B6) using HepaRG (AID 2283481). Summed up:
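Using 48 h treatment of HepaRG cells in serum-free induction medium, concentrations spanned half-log steps from 100 uM in 0.5% DMSO vehicle. CYP2B6 mRNA induction or loss is scored by qRT-PCR against DMSO.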

Read-out in experiment [14]: Cytochrome P450 2C19 (Homo sapiens) (UniProt P33261)
The experiment can be described thus: LTEA_HepaRG_CYP2C19: Life Technologies and Expression Analysis (LTEA) Assay for CYP2C19 using HepaRG (AID 2283482). The essentials:
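Human HepaRG liver cells received test chemicals for 48 h (highest 100 uM, half-log dilutions in 0.5% DMSO). CYP2C19 mRNA induction or loss is read by multiplexed qRT-PCR and fitted in both directions versus vehicle.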

Read-out in experiment [15]: Cytochrome P450 (CYP24A1), CYP24A1 (gene 1591)
In words: LTEA_HepaRG_CYP24A1: Life Technologies and Expression Analysis (LTEA) Assay for Cytochrome P450 (CYP24A1) using HepaRG (AID 2283478). The essentials:
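Human liver HepaRG cultures receive each chemical for 48 h across an eight-point half-log series topping at 100 uM in 0.5% DMSO. Induction or suppression of CYP24A1 mRNA is scored relative to vehicle after housekeeping-gene normalization.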

Read-out in another experiment: CYP2C8 (gene 1558)
The experiment can be described thus: LTEA_HepaRG_CYP2C8: Life Technologies and Expression Analysis (LTEA) Assay for CYP2C8 using HepaRG (AID 2283483). The essentials: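 HepaRG (human liver line), 48 h chemical exposure, 8-pt half-log series from 100 uM, 0.5% DMSO vehicle. Readout: CYP2C8 transcript by qRT-PCR, housekeeping-normalized. Bidirectional fit vs DMSO baseline.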

Molecules are shown by their SMILES. Activity calls are given as the source filed them. How the source made its calls: active means hit-call score of the fitted dose curve at least 0.9, where 1 is the maximum; inactive means score below 0.9.

Chain of Broad substrate specificity ATP-binding cassette transporter ABCG2 (Homo sapiens) (Q9UNQ0 whole entry, looked up): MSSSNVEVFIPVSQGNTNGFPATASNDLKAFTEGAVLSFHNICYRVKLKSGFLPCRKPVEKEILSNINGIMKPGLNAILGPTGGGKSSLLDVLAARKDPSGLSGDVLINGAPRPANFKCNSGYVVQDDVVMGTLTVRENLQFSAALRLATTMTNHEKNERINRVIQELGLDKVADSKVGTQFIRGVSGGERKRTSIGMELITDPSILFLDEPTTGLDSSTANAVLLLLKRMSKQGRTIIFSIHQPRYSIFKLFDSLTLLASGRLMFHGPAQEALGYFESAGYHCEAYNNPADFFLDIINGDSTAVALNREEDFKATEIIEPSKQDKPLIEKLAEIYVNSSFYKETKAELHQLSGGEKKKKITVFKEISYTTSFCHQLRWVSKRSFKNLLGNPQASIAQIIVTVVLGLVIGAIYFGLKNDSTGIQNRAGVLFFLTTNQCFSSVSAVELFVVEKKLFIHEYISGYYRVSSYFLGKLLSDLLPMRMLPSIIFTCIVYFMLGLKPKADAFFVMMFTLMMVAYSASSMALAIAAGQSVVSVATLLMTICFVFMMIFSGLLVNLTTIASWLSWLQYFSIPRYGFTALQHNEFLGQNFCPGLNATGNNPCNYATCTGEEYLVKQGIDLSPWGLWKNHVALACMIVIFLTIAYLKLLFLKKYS
Chain of Cytochrome P450 2C19 (Homo sapiens) (P33261 whole entry, looked up): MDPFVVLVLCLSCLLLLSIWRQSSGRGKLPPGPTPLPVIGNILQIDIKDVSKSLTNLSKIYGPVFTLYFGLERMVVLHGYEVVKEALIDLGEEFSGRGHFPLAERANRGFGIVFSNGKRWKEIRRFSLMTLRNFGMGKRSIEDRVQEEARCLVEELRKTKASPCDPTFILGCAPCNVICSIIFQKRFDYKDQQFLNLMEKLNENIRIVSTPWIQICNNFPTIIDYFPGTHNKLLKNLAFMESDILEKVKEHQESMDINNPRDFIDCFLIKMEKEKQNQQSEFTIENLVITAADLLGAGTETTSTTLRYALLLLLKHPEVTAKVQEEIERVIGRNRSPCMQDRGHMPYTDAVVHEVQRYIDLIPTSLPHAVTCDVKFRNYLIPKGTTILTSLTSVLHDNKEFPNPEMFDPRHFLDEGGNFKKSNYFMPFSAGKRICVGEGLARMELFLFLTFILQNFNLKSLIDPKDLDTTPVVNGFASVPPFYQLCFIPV
Chain of Apoptosis regulator Bcl-2 (Homo sapiens) (P10415 whole entry, looked up): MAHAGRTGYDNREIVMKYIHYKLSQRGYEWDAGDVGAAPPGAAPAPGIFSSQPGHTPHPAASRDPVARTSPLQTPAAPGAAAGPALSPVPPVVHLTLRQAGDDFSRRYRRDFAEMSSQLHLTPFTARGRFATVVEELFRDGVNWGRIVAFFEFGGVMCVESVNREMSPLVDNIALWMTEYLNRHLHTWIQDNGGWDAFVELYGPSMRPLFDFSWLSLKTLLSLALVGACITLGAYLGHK
Chain of Caspase-3 (Homo sapiens) (P42574 whole entry, looked up): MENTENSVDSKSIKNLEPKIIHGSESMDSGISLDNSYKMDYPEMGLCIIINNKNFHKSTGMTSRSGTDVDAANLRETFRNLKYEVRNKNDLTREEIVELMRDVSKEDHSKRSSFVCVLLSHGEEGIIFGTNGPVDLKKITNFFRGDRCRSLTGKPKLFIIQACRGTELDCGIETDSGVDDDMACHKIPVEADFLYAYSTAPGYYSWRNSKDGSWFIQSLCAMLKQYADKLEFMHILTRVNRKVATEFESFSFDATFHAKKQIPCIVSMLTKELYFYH

Regarding `CCCCOCCOCCOCc1cc2c(cc1CCC)OCO2`, the AC50 in experiment [1] was 7.48 µM (active); in [2], 8.84 µM (active); in [7], 33.3 µM (active); in experiment [11], 16.5 µM (active); in [13], 2.28 µM (active); in experiment [14], 5.73 µM (active). Also, the result (in [3]; in experiment [4]; in experiment [5]; in experiment [6]; with BCL2L11 (gene 10018); in experiment [8]) was inactive. In addition, the call (in [9]; in experiment [10]; with Caspase-3 (Homo sapiens); in [12]) was inactive.
On to `COC(=O)CSc1cc(N=c2sc(=O)n3n2CCCC3)c(F)cc1Cl`, for which the AC50 in [1] is 50 µM (active); in experiment [13], 38.8 µM (active); in experiment [14], 24 µM (active). The outcome (in experiment [2]; in [3]; in experiment [4]; in [5]; in experiment [6]; with BCL2L11 (gene 10018)) was inactive. Moreover, the outcome (in [8]; in [9]; in experiment [10]; with Caspase-3 (Homo sapiens); in experiment [15]; in [11]) was inactive. The result in experiment [12] was inactive.
For the compound `COCCO`, the result in experiment [1], in [2], in experiment [3], in experiment [4], in experiment [5] and in [6] was inactive. The compound was classed as inactive (in experiment [7]; with BCL2L11 (gene 10018); in experiment [8]; in experiment [9]; in experiment [10]; in the experiment with Caspase-3 (Homo sapiens)). Besides, the compound was classed as inactive in [15], in [11], in experiment [12], in [13] and in experiment [14].
As for `C=CCOC(Cn1ccnc1)c1ccc(Cl)cc1Cl` (stereo not given), the AC50 in experiment [1] was 37.9 µM (active); in experiment [2], 2.47 µM (active); in [3], 45 µM (active); in [4], 50 µM (active); with BCL2L11 (gene 10018) it was 88.6 µM (active); in experiment [9], 13.7 µM (active). Moreover, the AC50 in [12] was 84 µM (active); in [13], 31.6 µM (active); in experiment [14], 34.3 µM (active). Further, the result (in [5]; in experiment [6]; in [10]; with Caspase-3 (Homo sapiens)) was inactive.
As for `CCCN(CCC)C(=O)SCC`, the compound was classed as inactive in [1], in experiment [2], in experiment [3], in experiment [4], in [5] and in [6]. Moreover, the compound was called inactive (with BCL2L11 (gene 10018); in experiment [8]; in experiment [9]; in [10]; with Caspase-3 (Homo sapiens); in experiment [15]). The outcome (in experiment [11]; in experiment [12]; in experiment [14]; in the experiment with CYP2C8 (gene 1558)) was inactive. Further, the AC50 in experiment [13] was 11.4 µM (active).
As to `CCCCCOC(=O)COc1cc(N2C(=O)C3=C(CCCC3)C2=O)c(F)cc1Cl`, the result in experiment [1], in [2], in experiment [3], in [4], in experiment [5] and in experiment [6] was inactive. In addition, the outcome (with BCL2L11 (gene 10018); in experiment [8]; in experiment [9]; in experiment [10]; with Caspase-3 (Homo sapiens); in experiment [11]) was inactive. Further, the compound was called inactive (in experiment [12]; in experiment [14]; in the experiment with CYP2C8 (gene 1558)). Further, the AC50 in [13] was 25.9 µM (active).
As to `CCC(C)OC(=O)N1CCCCC1CCO` (stereo not given), the outcome in experiment [1], in experiment [2], in [3], in experiment [4], in experiment [5] and in experiment [6] was inactive. For the same compound, the compound was classed as inactive (with BCL2L11 (gene 10018); in [8]; in experiment [9]; in experiment [10]; in the experiment with Caspase-3 (Homo sapiens); in experiment [11]). The outcome in experiment [12] was inactive. Besides, the figures for the AC50 in experiment [13] and in [14] were 35 µM (active) and 50 µM (active), respectively.

For the origin of these results see PubChem BioAssay (EPA / NIEHS).
